Results on 9 compounds are retold here after PubChem BioAssay (NCATS).

“And” between values parts separate entries of the source, which are not always exact repeats. Equal values may be shown once. Unmarked numbers belong to inactive results. Inconclusive results are not listed. The source made the active and inactive calls. Unless noted, calls come from the whole dose curve; as a rule, active = well fitted inhibition curve with a large enough effect; inconclusive = small, poorly fitted or top-dose-only effect; inactive = flat fitted curve, though single readings scatter.

Experiment [1] is described as follows: Drug repurposing screens with cells derived from glioblastoma tumor samples (AID 1345199). For activity, negative = cell killing: % is set by controls: 0 for no effect and ±100 for the full control effect. Note: nearly all actives have a fitted effect of over 40% in size. Note: potency is the fitted concentration of half-maximal effect. To be noted: GBM patient neurospheres viability, ATP luminescence, 48 h. A digest of the protocol: (§1)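 Four patient lines of CD133+ GBM neurospheres were screened at several concentrations; hits were retested in those lines plus three slower-growing GBM lines, using 48-hour treatment and ATP-based viability.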

The subject of a further experiment is astro (control astrocytes). The description is as above. To be noted: viability, ATP luminescence, 48 h; series mostly up to 45.9 µM. A digest of the protocol: as §1
Experiment [2] concerns the target Nuclear receptor subfamily 1 group I member 2 (Rattus norvegicus) (UniProt Q9R1A7). Put plainly: qHTS assay for small molecule activators of the rat pregnane X receptor (rPXR) signaling pathway (AID 651751; call rule not given here; note: 0% is about no effect). To be noted: rPXR reporter cells, luciferase (One-Glo), 24 h. (In general: Quantitative high-throughput screening tests each substance at several concentrations.)

Experiment [3] can be described thus: qHTS assay for small molecule activators of the human pregnane X receptor (PXR) signaling pathway (AID 720659; call rule not given here; note: 0% is about no effect). The conditions noted are these: DPX-2 HepG2 CYP3A4-luciferase, 24 h; series mostly up to 92.3 µM.
The mark [4] stands for this setting: at 45.9 µM (top of the series), tumour line B.
[5] abbreviates: at 45.9 µM (top of the series), tumour line D.
[6] abbreviates: at 46.1 µM (top of the series), tumour line C.

Sequence of Nuclear receptor subfamily 1 group I member 2 (Rattus norvegicus) (Q9R1A7 whole entry, looked up): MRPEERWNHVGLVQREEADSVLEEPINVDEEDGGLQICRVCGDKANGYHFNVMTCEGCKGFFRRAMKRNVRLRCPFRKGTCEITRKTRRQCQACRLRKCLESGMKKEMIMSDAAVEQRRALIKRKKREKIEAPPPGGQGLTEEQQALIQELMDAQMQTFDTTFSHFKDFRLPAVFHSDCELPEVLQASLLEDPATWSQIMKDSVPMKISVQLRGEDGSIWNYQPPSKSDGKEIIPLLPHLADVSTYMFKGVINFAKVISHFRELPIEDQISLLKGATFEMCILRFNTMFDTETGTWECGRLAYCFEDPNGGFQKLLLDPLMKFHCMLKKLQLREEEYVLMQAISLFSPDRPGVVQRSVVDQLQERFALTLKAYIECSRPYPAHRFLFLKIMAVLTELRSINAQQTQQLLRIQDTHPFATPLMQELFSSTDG

Regarding `[2H]C([2H])([2H])[C@H](N)Cc1ccccc1`, the activity, negative = cell killing was -8.74% in experiment [1] (setting [4]), -8.54% in experiment [1] (setting [5]) and -22.7% in experiment [1] (setting [6]). In addition, the Potency result in the experiment with astro was “inactive”.

`C[C@@H](Cc1ccccc1)N(C)C`: the activity, negative = cell killing in experiment [1] (setting [4]) was -4.88%; in experiment [1] (setting [5]), -10.7%; in experiment [1] (setting [6]), -6.52%. The Potency entry in the experiment on astro was “inactive”.

As for `[O]=[Cr](=[O])([OH])[O][Cr](=[O])(=[O])[OH]`, the activity, negative = cell killing in experiment [1] (setting [5]) was -3.21%; in experiment [1] (setting [6]), -22.8% and -5.59%. Moreover, the Potency entry with astro is “inactive”.

As to `C=CCC1(C(C)CCC)C(=O)N=C(S)NC1=O` (stereo not drawn), the results for the activity, negative = cell killing in experiment [1] (setting [4]), in experiment [1] (setting [5]) and in experiment [1] (setting [6]) were -7.88%, -15.2% and -10.6%, respectively. For the same compound, in the experiment with astro, the Potency result was “inactive”.

Take `COC(=O)[C@@H]1[C@H]2CC[C@@H](C[C@H]1OC(=O)c1ccccc1)N2C`: the activity, negative = cell killing in experiment [1] (setting [4]) is -0.119%; in experiment [1] (setting [5]), 4.05%; in experiment [1] (setting [6]), -3.81%. In addition, the Potency result in the experiment on astro was “inactive”.

Take `O=C(O)C(Cl)(Cl)Cl`: the activity, negative = cell killing in experiment [1] (setting [4]) was -5.78%; in experiment [1] (setting [5]) it was 4.24%; in experiment [1] (setting [6]) it was 3.74%. For the same compound, in the experiment on astro, the Potency entry was “inactive”. Moreover, the max response in experiment [2] is 6.71% and 3.85%. Besides, in experiment [3], the outcome was inactive.

For `Clc1ccc(C(Cn2ccnc2)OCc2csc3c(Cl)cccc23)c(Cl)c1` (stereo not drawn), the activity, negative = cell killing was 2.67% in experiment [1] (at 20 µM (top of the series), tumour line C) and -18.1% in experiment [1] (at 21.2 µM (top of the series), tumour line B). Also, the Potency in experiment [1] (tumour line A) was 12.6 µM (active). In addition, the Potency result in the experiment with astro is “inactive”.

On to `C[C@]12CC[C@H]3[C@@H](CC[C@@]45O[C@@H]4C(O)=C(C#N)C[C@]35C)[C@@H]1CC[C@@H]2O`, for which the activity, negative = cell killing in experiment [1] (setting [4]) is 0.146%; in experiment [1] (setting [5]) it was -21.9%; in experiment [1] (setting [6]) it was -5.72%. In the experiment with astro, the Potency entry is “inactive”.

As for `C[C@H]1CCC[C@H](O)CCCCCc2cc(O)cc(O)c2C(=O)O1`, the activity, negative = cell killing in experiment [1] (setting [6]) is 1.42%. The Potency is 12.6 µM (active) in experiment [1] (tumour line A) and 35.5 µM (active) in experiment [1] (tumour line D). The Potency result in the experiment on astro is “inactive”. The max response in experiment [2] is -2.32%.
